From PubChem BioAssay
C2C12 statin: suppression of simvastatin myotoxicity; C2C12 myotubes + simvastatin, ATP luminescence, 48 h; scaled: DMSO 0, geranylgeraniol control 100; rescue of ATP level, % at 7.49 µM; 330,000 tested, 0.78% active; AID 602340;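 active = mean ATP rescue above about 67%, or every replicate alone reaching that limit, limit read from the data, passing the limit was not always enough; inconclusive = no clear call, values can overlap the other calls; inactive = mean under the limit and some replicate under it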;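 also: myotubes were challenged with 10 µM simvastatin during compound exposure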
LMP1 NFkB inh: reduces LMP1-driven NF-kappaB luciferase signal. LMP1-induced NF-kappaB luciferase reporter cells, luminescence. inhibition, % at 12.5 µM. 350,000 tested, 0.69% active. AID 504558; in the data active = inhibition above about 41%; inconclusive = no clear call, values can overlap the other calls
Wnt bcat act: activates Wnt/beta-catenin signaling in a reporter cell assay; AID 743398; 300,000 tested, 1.2% active; activator, plate reader; activation, % at 9.35 µM; in the data active = activation above about 30%, passing the limit was not always enough; inconclusive = no clear call, values can overlap the other calls
MITF TRPM1 HTS: increases MITF-driven TRPM1 promoter luciferase signal; activation, % at 12.5 µM; 300,000 tested, 0.75% active; SK-MEL-5 TRPM1-promoter luciferase, 24 h; % of positive control, neutral wells = 0;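 active = mean activation of at least 80% with every replicate also reaching 80%; inconclusive = mean reaches 80% but some replicate falls short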
esBAF inh: inhibitors of esBAF chromatin remodeling in mouse ES cells. reporter increase, % at 12.5 µM. 350,000 tested, 2% active. AID 602393. Bmi1-luciferase knock-in reporter, 24 h; 100% = twice the neutral-well signal; in the data active = activation above about 40%; inconclusive = no clear call, values can overlap the other calls;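 also: a rise in the Bmi1 reporter signal indicates esBAF inhibition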
TRPM1 prom inh: inhibitors of MITF-driven TRPM1 promoter in melanoma cells; AID 488899; 330,000 tested, 0.83% active; SK-MEL-5 TRPM1 promoter luciferase, 24 h; inhibition, % at 12.5 µM;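 active = mean inhibition across replicates of 60% or more, whatever share of single replicates reaches that level; inconclusive = some that reach 60%, reason not given; inactive = mean inhibition across replicates below 60%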
Numbers stand for hits; – = inactive; ? = inconclusive; · = no result given; ! = a repeat was not active. Sampled rows, rich in hits. Any-hit rate of the full collection: about 4%.

SMILES	C2C12 statin	LMP1 NFkB inh	Wnt bcat act	MITF TRPM1 HTS	esBAF inh	TRPM1 prom inh
COc1cccc(NC(=O)CSc2nc(C)cs2)c1	109	–	–	·	–	–
Cc1cccc(OCc2n(CC(=O)OC3CC(C)CCC3C(C)C)c3ccccc3[n+]2C)c1 (stereo unspecified)	·	–	·	–	·	96
CCC(C)OC(=O)C1=C(C)NC2=C(C(=O)C(C(=O)OC)C(C)C2)C1c1ccc(N(C)C)cc1 (stereo unspecified)	–	–	–	–	–	–
COc1ccc(-c2ccc(C(=O)NCc3cccs3)c3occc23)c(C)c1	–	·	–	·	72.0	·
COc1ccc(NC(=O)c2ccccc2NC(=O)C2CCCCC2C(=O)O)cc1 (stereo unspecified)	–	–	38	·	51	–
Cc1ccc(-c2nc3ccccc3n2C)o1	·	–	·	–	·	–
CC(C)=CCc1c(C)nc2ccccc2c1C(=O)O	–	–	–	–	–	–
CC1(C)CC(=O)C(/C=N/c2ccccn2)=C(O)C1	–	–	·	–	–	–
N/C(=N\OC(=O)c1ccccc1)c1ccccn1	–	44.6	–	–	–	–
Cc1noc(C)c1COc1cccc(C(=O)Nc2ccc(Br)cc2F)c1	–	–	–	–	–	–
C[C@@H]1CN([C@@H](C)CO)C(=O)c2cccc(NC(=O)c3ccc(-c4nccs4)cc3)c2O[C@@H]1CN(C)C	–	·	·	·	–	·
CCn1cc(S(=O)(=O)CC(=O)Nc2ccc3c(c2)OCO3)c2ccccc21	–	–	35	·	–	·
Cc1ccnc(NC(=O)C2COc3ccccc3O2)c1 (stereo unspecified)	·	–	58	88	·	–
CCN(CC)c1ccc2cc(C(=O)c3cccs3)c(=O)oc2c1	–	·	–	·	72	·
COc1ccc(S(=O)(=O)N(C(=O)c2ccncc2)c2ccc3oc4c(c3c2)CCCC4)cc1	·	–	–	–	·	–
COc1cc([N+](=O)[O-])ccc1NC(=O)CN1CCc2cc(OC)c(OC)cc2C1	–	–	–	–	–	–
Cc1cccc(OCc2nnc(SCC(=O)N(C(C)C)C(C)C)n2Cc2ccco2)c1C	–	–	·	–	–	–
Cc1cccc2c1OCC/C2=N\NC(=O)COc1ccccc1Cl	–	–	·	95.4	70.2	–
Cc1ccc(-n2nnc(-c3cccnc3Cl)n2)cc1	–	–	31	–	–	–
CCCCC12CN3CCN(CC(C3)/C1=N\NC(=O)c1ccccc1N)C2	·	–	35	–	·	–
Cc1cc(C)cc(NC(=O)Nc2ccc3ccccc3n2)c1	·	–	–	·	·	–
C[C@H]1CN([C@@H](C)CO)C(=O)Cc2cc(NC(=O)Nc3ccccc3)ccc2O[C@H]1CN(C)S(C)(=O)=O	–	·	·	·	–	·
CCc1ccccc1NC(=O)C1(S(=O)(=O)c2ccc(C)cc2)CC1	–	–	–	–	–	–
COCc1cc(=O)n2[nH]c(-c3cccc(Br)c3)cc2n1	–	–	·	–	–	–
c1ccc(Oc2ncnc3ccccc23)cc1	–	–	–	–	–	–
SMILES	C2C12 statin	LMP1 NFkB inh	Wnt bcat act	MITF TRPM1 HTS	esBAF inh	TRPM1 prom inh
Cc1ccc(-c2csc(N3C(=N)SCC3=O)n2)cc1	·	·	50.5	·	·	·
CC(C)c1ccc(/C=N/N2CCCCC2)cc1	·	–	45.4	97.8	·	–
c1ccc(Cc2cc(-c3ccccc3)on2)cc1	–	–	·	·	66	–
Cc1cccc2cc(C#N)c(NCCNS(=O)(=O)c3ccccc3)nc12	·	–	–	–	·	–
COc1ccc(-n2nc(C(=O)NCC(=O)N3CCCC3)c3ccccc3c2=O)cc1Cl	–	–	–	·	59	·
Cc1ccc(C)c2sc(NC(=O)C3CC3)nc12	–	–	–	·	–	·
O=C(N/N=C/C(Cl)=C/c1ccccc1)c1ccccc1F	–	–	–	–	48	–
N#CCCN1CCN(Cn2c3ccccc3c3ccccc32)CC1	113.5	–	·	–	–	–
CN1CCN(C(=O)C[C@@H]2C[C@@H]3c4cc(NS(=O)(=O)c5ccc(F)cc5)ccc4O[C@@H]3[C@H](CO)O2)CC1	–	·	·	·	–	·
CN(C(=O)[C@H]1O[C@@H](n2cnc(C(N)=O)n2)[C@H](O)[C@@H]1O)c1ccccc1	·	·	–	·	·	·
CC(C)(C)C(=O)Nc1ccc(NC(=O)c2ccco2)nc1	–	80.7	–	–	–	92.1
O=C(/C=C/c1ccco1)NC(=S)Nc1cccc(-c2nc3ccccc3s2)c1	·	–	–	–	–	–
O=C1ON=C(c2ccccc2)/C1=C\c1ccco1	–	–	–	·	–	–
CCOc1cc(/C=N/Nc2ccccc2Cl)ccc1OCC(=O)O	·	–	·	–	·	–
CC(Sc1ccccc1F)C(=O)Nc1ccc2c(c1)OCCO2 (stereo unspecified)	–	–	45	89	100	–
Cc1ccccc1NC1=C/C(=N\S(=O)(=O)c2cccs2)c2ccccc2C1=O	–	91	–	·	–	87
CN=C1S/C(=C\c2ccc(N3CCOCC3)c(F)c2)C(=O)N1C	–	–	–	·	71	–
Cc1cccc(NC2=NC(C)(C)N=C(N)N2)c1C	112	–	–	–	–	–
COc1ccccc1Nc1cc(C)nc2c(C)cccc12	–	–	–	·	–	·
O=C(Nc1ccc(F)cc1)N[C@@H]1C=C[C@H](CC(=O)N2CCCCC2)O[C@H]1CO	–	·	·	·	–	·
O=C(Nc1nc2ccccc2[nH]1)c1cccc(Cl)c1	–	–	32	·	–	–
Cc1nc(-c2ccccc2)nc2[nH]c(C(C)C)cc(=O)c12	–	–	68	–	–	–
O=Cc1cccn1-c1nccc(-c2ccco2)n1	–	–	–	–	–	–
CC(C)(C)c1ccc(-c2cnco2)cc1	–	–	–	–	–	–
O=C1C(=Cc2ccccn2)CCc2ccccc21	–	–	?	·	64	·
SMILES	C2C12 statin	LMP1 NFkB inh	Wnt bcat act	MITF TRPM1 HTS	esBAF inh	TRPM1 prom inh
CCC(CO)Oc1cc(NCc2cccc(C)c2)c2ncn(C(C)C)c2c1 (stereo unspecified)	–	–	–	–	–	–
Cc1ccc(NC(=O)C2COc3ccccc3O2)c(C)c1 (stereo unspecified)	–	–	–	–	45	–
Clc1ccc(-c2cc3ccccc3[nH]2)cc1	–	–	42	·	81	–
O=C(Nc1nnc(-c2ccccc2F)s1)C1CCCO1 (stereo unspecified)	·	–	51	–	·	–
Brc1ccc(C2=NC(Cc3ccccc3)CO2)cc1 (stereo unspecified)	–	–	–	·	68.3	·
C/C(=N\N=c1/sc2ccccc2n1C)c1ccccn1	–	–	52	–	?	–
C=CCn1c(SCC(N)=O)nc2scc(-c3ccc(C)o3)c2c1=O	·	–	48	–	·	–
Cc1cc(NS(=O)(=O)c2ccc(NC(=O)/C=C/c3ccc(Br)cc3)cc2)no1	–	–	–	–	–	–
OC[C@H]1O[C@@H](c2nc3ccc(-c4nc(-c5ccc(Br)cc5)no4)cc3[nH]2)C[C@@H]1O	–	·	–	·	55	·
Cc1nc(CCNC(=O)C2CCC(=O)N(CCc3cccc(F)c3)C2)sc1C (stereo unspecified)	–	–	–	–	–	–
CN(C)CCCN1c2ccccc2Sc2ccc(Cl)cc21	–	49!	–	–	–	–
COc1cccc2c1C(=O)c1c(O)c3c(c(O)c1C2=O)C[C@@](O)(C(C)=O)C[C@@H]3O[C@H]1C[C@H](N)[C@H](O)[C@H](C)O1	–	91	–	–	–	96
